DRD3 agonist: qHTS of D3 Dopamine Receptor Agonist: qHTS; 410,000 tested, 0.58% active; D3R DiscoveRx beta-arrestin cells, luminescence, 90 min; AID 652048, 2013; max activation, %; in the data active = max activation above about 30%; also: 0% is about no effect
Target sequence (P35462 whole entry, looked up): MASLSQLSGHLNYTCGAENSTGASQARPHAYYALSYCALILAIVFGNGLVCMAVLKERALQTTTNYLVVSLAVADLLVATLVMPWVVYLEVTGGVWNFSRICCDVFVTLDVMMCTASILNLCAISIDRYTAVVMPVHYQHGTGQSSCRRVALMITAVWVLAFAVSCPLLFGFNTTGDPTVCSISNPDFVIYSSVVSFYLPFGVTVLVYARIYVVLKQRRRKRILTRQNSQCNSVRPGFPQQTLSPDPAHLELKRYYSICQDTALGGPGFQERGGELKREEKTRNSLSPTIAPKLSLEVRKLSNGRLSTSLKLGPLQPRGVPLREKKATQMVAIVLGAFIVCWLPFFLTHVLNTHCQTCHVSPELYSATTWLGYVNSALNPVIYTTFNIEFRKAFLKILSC
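Agonist-mode cell screen: cells plated at 1500/well and incubated overnight at 37 °C, then exposed to library compounds for 90 min at 37 °C. Detection reagent was added for 30–60 min at room temperature, and luminescence was read.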
B2AR arrestin: qHTS assay of beta-arrestin-biased ligands of beta2-adrenergic receptor. Beta-2 adrenergic receptor (Homo sapiens), P07550. beta-arrestin recruitment to beta2AR, cell-based reporter. Potency, µM (titrated, usually from 46.1 µM), for inactives: top-dose activation, actives largely listed as activators. 330,000 tested, 0.02% active. AID 492947, 2010;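 also: potency is read from the fitted curve at half-maximal effect; 0% = DMSO controls and full agonism = EC100 isoproterenol or metaproterenol; nearly all actives have a fitted effect of over 65% in size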
Integrin act MD: qHTS for Activators of Integrin-Mediated Alleviation for Muscular Dystrophy; alpha7betagal myoblasts, beta-gal FDG fluorescence, 48 h; Potency, µM (doses to about 38.3 µM), without a hit: at the top dose activation, actives largely listed as activators; 350,000 tested, 0.064% active; AID 624291, 2012;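 also: potency is read from the fitted curve at half-maximal effect; 100% = response of the positive control SU9516; nearly all actives have a fitted effect of over 60% in size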
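alpha7betagal+/- myoblasts (passage 13, 250/well) treated 48 h at 37C with compounds at 1:260 dilution of DMSO stock. Lysed, then beta-galactosidase activity read as FDG fluorescence (ex 480/em 540) after 30 min, with pre-read for autofluorescence.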
mIDH1 inhibitor: qHTS for Inhibitors of mutant isocitrate dehydrogenase 1 (IDH1): qHTS; Isocitrate dehydrogenase [NADP] cytoplasmic (Homo sapiens), O75874; Potency, µM (series often up to 76.6 µM), for inactives: at the highest dose activity change, negative = inhibition, actives largely listed as inhibitors; 390,000 tested, 0.093% active; AID 602179, 2012; IDH1-R132H enzyme, NADPH consumption, diaphorase/resazurin fluorescence; also: potency is read from the fitted curve at half-maximal effect; % is scaled to controls: 0 for no effect and ±100 for the full control effect; nearly all actives have a fitted effect of over 65% in size
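IDH1-R132H (0.5 ug/mL dispensed) in pH 7.5 Tris buffer was preincubated 30 min with compound, then given a substrate mix of 0.016 mM NADPH and 2 mM alpha-KG for 80 min at room temperature; remaining NADPH was read by diaphorase/resazurin fluorescence.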
D3 antag: qHTS of D3 Dopamine Receptor Antagonist: qHTS; 360,000 tested, 2.5% active; D3R cells, DiscoveRx beta-arrestin luminescence, antagonist mode; hits give low values; AID 652054, 2013; D(3) dopamine receptor (Homo sapiens), P35462; max response, negative = inhibition, %; in the data active = max response below about -50%; inconclusive = no clear call, values can overlap the other calls; also: % is scaled to controls: 0 for no effect and ±100 for the full control effect
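Cells expressing the human receptor were seeded at 1500 cells/well, incubated overnight at 37 degrees C in 5% CO2, then exposed to library compounds with dopamine controls for 90 minutes at 37 degrees C before luminescent detection.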
* marks the source's active call; other numbers are inactive results; ? = inconclusive; · = no result shown; [ ] = remark or other dose. Sampled rows, rich in hits. Any-hit rate of the full collection: about 2.9%. Unless noted, calls follow the shape of the dose curve; as a rule, active = well fitted curve in the direction sought with a large enough effect; inconclusive = small, poorly fitted or top-dose-only effect, or another doubt; inactive = no such curve, though single readings can be large; an effect the other way counts as inactive or inconclusive.

SMILES	DRD3 agonist	B2AR arrestin	Integrin act MD	mIDH1 inhibitor	D3 antag
Cc1ccc2cc3cc(C(=O)N(C)c4ccccc4C)oc3nc2c1	7	·	·	·	·
COc1ccc(C(=O)C(CN2CCOCC2)c2ccccc2)cc1 (configuration not stated)	-17	0%	-51%	3%	-22
CC(=O)Nc1ccc(C(=O)Nc2ccc(S(=O)(=O)N3CCOCC3)cc2)cc1	1	0%	8%	2%	3
CCCCn1c(SCC(=O)Nc2nnc(C(C)C)s2)nc2c1c(=O)n(C)c(=O)n2C	41*	0%	-11%	2%	4
COc1ccc(-c2cc(C(F)(F)F)nc(S(=O)(=O)CCCC(=O)Nc3cccc(O)c3)n2)cc1OC	-22	0%	-70%	9%	-53*
O=C(c1ccco1)N1CCN(C(=O)c2cc3sccc3n2Cc2ccccc2)CC1	2	0%	-12%[7.66 µM]	0%	13
CNC(C)CCC=C(C)C (configuration not stated)	-20	·	·	·	·
CCOC(=O)c1ccccc1NC(=O)CSc1cn(CC(=O)N2CCCCC2)c2ccccc12	13	·	·	-6%	·
O=C(c1cccnc1)N1CCN(Cc2ccccc2Br)CC1	-14	0%	-8%	2%	-60*
CC(C)(C)NC[C@H](O)COc1ccccc1C1CCCC1	-25	·	·	·	·
Cc1ccc(NC(=O)CN(C)C(=O)COc2ccccc2-c2ccccc2)cc1	-28	1%	-39%	-9%	-9
COc1ccc(Cc2nnc(SCC(=O)Nc3ccc(C)cc3C)[nH]c2=O)cc1	-3	0%	18%	-4%	-3
CC1CCCCC12NC(=O)N(CC(=O)OCc1cccc(F)c1)C2=O (configuration not stated)	-4	0%	10µM*	-3%	6
CCSc1nc(=O)n(-c2ccccc2)c(C)c1C(C)=O	-9	0%	3%	-5%	?
Cc1ccc(Sc2ccc(N3CCCC(C(=O)Nc4ccc(Br)cc4)C3)nn2)cc1 (configuration not stated)	6	·	·	-1%	·
C=CCc1c(OC)ccc2ccc(=O)oc12	-8	0%	-17%	0%	-57*
CCC(=O)Nc1ccc(N2CCN(C(=O)c3cccs3)CC2)cc1	-2	0%	38%	-2%	-23
c1ccc(COc2ccc(OCCCCN3CCCCC3)cc2)cc1	-17	-1%	-55%	0%	-72*
CCOc1ccc(-c2csc(NC(=O)CSCC(=O)O)n2)c2ccccc12	45*	0%	-73%	9%	85
COc1ccc(C(CNC(=O)c2ccc(NS(=O)(=O)c3ccc(F)c(C)c3)cc2)N2CCCC2)cc1 (configuration not stated)	-16	·	-13%	7%	-22
Cc1oc(-c2ccccc2F)nc1CS(=O)(=O)CC(=O)N1CCN(c2ccc(Cl)cc2)CC1	0	·	·	2%	·
CCOC(=O)c1ccc(N2C(=O)C=CC2=O)cc1	4	0%	-70%	4%	-82*
CC(CSC(=O)c1ccccc1)C(=O)N1C[C@@H](Sc2ccccc2)C[C@H]1C(=O)O (some centres not stated)	-1	·	·	·	·
Fc1ccc(CN2CCC(Cc3ccccc3)CC2)cc1F	-17	0%	26%	-5%	?
O=C(NCc1ccc(OC(F)(F)F)cc1)c1cccc2c1C(=O)c1ccc(N3CCCC3)cc1S2(=O)=O	-13	-1%	-4%	-9%	-51*
SMILES	DRD3 agonist	B2AR arrestin	Integrin act MD	mIDH1 inhibitor	D3 antag
C(=C\c1ccccc1)/CN1CCN(C(c2ccccc2)c2nnnn2-c2ccc3c(c2)OCCO3)CC1 (configuration not stated)	-6	·	·	·	-75*
C=C(C)C1CC=C(CN2CCC(C(=O)OCC)CC2)CC1 (configuration not stated)	-51	0%	19%	3%	-61*
CCCCN(CC)C(=O)c1nn(-c2ccc(OC)cc2)c(=O)c2c1c1ccccc1n2C	3	·	·	·	·
O=C(CSC1=Nc2ccccc2C2=NC(Cc3ccccc3)C(=O)N12)Nc1cccc(Cl)c1 (configuration not stated)	-9	·	·	-3%	·
NC(=O)CC[C@@H]1NC(=O)[C@@H]2CCCN2C(=O)c2cc([N+](=O)[O-])cc(I)c2NCCC[C@@H](C(N)=O)NC1=O	44*	-1%	7%	0%	2
O=c1[nH]c2cc([N+](=O)[O-])c([N+](=O)[O-])cc2[nH]c1=O	-6	3%	?	-12%	?
O=C(O)c1cccc2cccnc12	-3	0%	7%	4%	-3
N#Cc1ccccc1NC(=O)CSc1ncn[nH]1	-16	·	·	5%	·
Nc1nnc(CC(=O)N/N=C/c2cccc([N+](=O)[O-])c2)s1	-13	0%	-9%	11%	0
CC1=NN(C(N)=S)C(=O)C1N=Nc1cccc(C(=O)O)c1 (configuration not stated)	-14	0%	-4%	-9%	-23
O=C(CCN1CCN(c2ccc(Cl)cc2)CC1)Nc1ccccc1F	6	0%	-2%	6%	-20
O=c1oc2cc(Br)ccc2n1CSC1=NCCS1	-9	0%	-56%	7%	-53*
O=C(Nc1ccc(C(=O)NCCCN2CCN(c3ccc(F)cc3)CC2)cc1)C1=CSCCO1	-22	0%	-20%	6%	-92*
COc1ccc(-c2coc3c(C(=O)N4CCN(C)CC4)cccc23)c(C)c1	-17	·	·	·	-87*
CC(=O)c1c(COC(=O)c2ccccc2)nc2ccccc2[n+]1[O-]	2	0%	-17%[7.66 µM]	6%	30
CC(=O)N1Cc2cc(C(=O)NCC(F)(F)F)nc(-c3cccc(-c4cc5ccccc5o4)c3)c2[C@@H]1CCO	55*	·	·	·	-1
O=C(Nc1cccc(C(F)(F)F)c1)C1CC(=O)N(Cc2ccco2)C1 (configuration not stated)	2	·	11%	-1%	5
O=C1CC(SCc2nc3ccccc3[nH]2)C(=O)N1c1ccc(F)cc1 (configuration not stated)	-4	-1%	-9%	-2%	-66*
COc1ccc(Nc2ncnc3ccc(Br)cc23)cc1OC	-1	0%	4µM*	2%	-7
O=C(Nc1ccccc1)c1cc(C2CCCCN2C(=O)CCc2ccccc2)on1 (configuration not stated)	30	·	·	·	5
N#CC1=C(SCC(=O)Nc2cccc3cccnc23)NC(=O)C(C#N)C12CCCCC2 (configuration not stated)	39*	0%	15%	3%	35
CCCCCCSc1cc(-c2nc3cnccn3c2NCc2ccccc2)ccc1OC	51*	3%	0%	19%	131
CCSc1nnc2nc(C)cc(C)n12	-4	0%	18%	1%	-2
COc1ccc(OC)c(CCNC(=O)c2c(C)oc3ncn(CC(C)C)c(=O)c23)c1	-4	·	·	1%	·
